Results: PubChem BioAssay (Tox21)
Unmarked numbers belong to inactive results. Results filed as inconclusive are left out. Entries that show only a call come without a potency. Activity calls are given as the source filed them. Unless noted, calls come from the whole dose curve.

Tests used:
[1] = Nuclear factor erythroid 2-related factor 2/antioxidant responsive element (Nrf2/ARE) small molecule agonists: qHTS cell viability counter screen in human keratinocytes (AID 1919968; active = well fitted curve in the direction sought with a large enough effect in the repeat runs; an effect the other way counts as inactive or inconclusive; note: nearly all actives have a fitted effect of over 55% in size)
In short: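 CellTiter-Fluor fluorescence, read 1 h after reagent, gave viability in the same wells as the ARE-luciferase assay. KeratinoSens cells (1,500/well) had 23 h compound exposure at 37 C/5% CO2 following 5 h plating.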

[2] = Nuclear factor erythroid 2-related factor 2/antioxidant responsive element (Nrf2/ARE) small molecule agonists: luciferase reporter gene qHTS assay in human keratinocytes (AID 1919969); note: nearly all actives have a fitted effect of over 35% in size; note: potency is the fitted concentration of half-maximal effect
[3] = biological target: Gonadotropin-releasing hormone receptor (Homo sapiens) (UniProt P30968); assay: Human gonadotropin-releasing hormone receptor (GnRHR) small molecule agonists, calcium flux assay in GnRHR-HEK293 cells (AID 1920063); note: nearly all actives have a fitted effect of over 35% in size
Chain of Gonadotropin-releasing hormone receptor (Homo sapiens) (P30968 whole entry, looked up): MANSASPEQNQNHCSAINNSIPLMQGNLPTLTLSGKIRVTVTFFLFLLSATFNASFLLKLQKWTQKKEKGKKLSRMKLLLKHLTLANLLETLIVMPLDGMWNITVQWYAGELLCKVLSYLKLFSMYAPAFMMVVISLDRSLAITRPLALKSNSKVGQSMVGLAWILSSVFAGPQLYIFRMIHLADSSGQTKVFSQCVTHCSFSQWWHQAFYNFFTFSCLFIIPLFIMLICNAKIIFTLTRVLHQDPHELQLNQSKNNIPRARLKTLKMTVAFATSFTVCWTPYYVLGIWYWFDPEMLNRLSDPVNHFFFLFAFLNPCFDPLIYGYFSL
In short: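 Agonist mode: compounds at 15 concentrations, in triplicate, went onto calcium dye-loaded GnRHR-HEK293 cells. Intracellular calcium was then followed as 480/540 nm fluorescence at 1 s intervals over 3 min.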

[4] = biological target: KiSS-1 receptor (Homo sapiens) (UniProt Q969F8); assay: Human kisspeptin (KISS1R) small molecule agonists, calcium flux assay in KISS1R-HEK293 cells (AID 1920064; active = well fitted curve in the direction sought with a large enough effect in the repeat runs; an effect the other way counts as inactive or inconclusive)
Chain of KiSS-1 receptor (Homo sapiens) (Q969F8 whole entry, looked up): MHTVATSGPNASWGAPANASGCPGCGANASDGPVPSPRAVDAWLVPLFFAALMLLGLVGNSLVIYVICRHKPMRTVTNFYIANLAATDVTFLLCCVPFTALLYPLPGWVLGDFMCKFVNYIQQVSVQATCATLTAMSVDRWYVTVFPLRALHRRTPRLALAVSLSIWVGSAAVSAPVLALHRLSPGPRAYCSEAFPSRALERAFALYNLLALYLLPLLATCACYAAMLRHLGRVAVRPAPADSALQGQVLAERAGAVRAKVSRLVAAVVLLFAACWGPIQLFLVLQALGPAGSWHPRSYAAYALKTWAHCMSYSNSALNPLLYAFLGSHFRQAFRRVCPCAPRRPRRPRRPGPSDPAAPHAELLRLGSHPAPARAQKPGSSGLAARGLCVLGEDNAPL
In short: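 Agonist mode: intracellular calcium rise tracked at 1 s intervals over 3 min (480/540 nm) immediately after compound addition to dye-loaded KISS1R-HEK293 stable cells. Each compound tested at 15 concentrations in triplicate.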

[5] = G protein-coupled receptor (GPCR) small molecule agonists, calcium flux assay: HEK293 wild type cell line counter screen (AID 1920065)
In short: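 Calcium flux counter screen: compound added in agonist mode at 15 concentrations in triplicate to dye-loaded parental HEK293 cells. Fluorescence (480/540) read kinetically for 3 min; ATP served as positive control.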

[6] = p53 small molecule agonists, cell-based qHTS assay with human liver microsomes: qHTS cell viability counter screen (AID 1963579); note: nearly all actives have a fitted effect of over 45% in size
In short: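 HLM-supplemented (0.5 mg/mL final) and NADPH-supplemented (0.5 mg/mL final) p53RE-bla cultures, 4,000 cells per well, were dosed with compounds in DMSO for 16 h at 37 C; luminescent ATP detection (CellTiter-Glo, 30 min, room temperature) quantified surviving cells.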

[7] = p53 small molecule agonists, cell-based qHTS assay with rat liver microsomes: qHTS cell viability counter screen (AID 1963580); note: nearly all actives have a fitted effect of over 45% in size
In short: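 Counter screen for cytotoxicity under metabolic activation: rat liver microsomes and NADPH, 0.5 mg/mL final each, added with compounds to p53RE-bla HCT-116 cells; 16 h at 37 C, then ATP luminescence read.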

[8] = p53 small molecule agonists, cell-based qHTS assay: qHTS cell viability counter screen (AID 1963581); note: nearly all actives have a fitted effect of over 45% in size
In short: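 Counter screen read by CellTiter-Glo luminescence (ATP content, 30 min at room temperature), run in the same wells as the beta-lactamase reporter read. HCT-116 p53RE-bla cells saw compounds for 16 h at 37 C.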

[9] = biological target: 5-hydroxytryptamine receptor 2A (Homo sapiens) (UniProt P28223); assay: 5-hydroxytryptamine receptor 2A (HTR2A) small molecule antagonists, cell-based qHTS assay (AID 1963586); note: nearly all actives have a fitted effect of over 45% in size
Chain of 5-hydroxytryptamine receptor 2A (Homo sapiens) (P28223 whole entry, looked up): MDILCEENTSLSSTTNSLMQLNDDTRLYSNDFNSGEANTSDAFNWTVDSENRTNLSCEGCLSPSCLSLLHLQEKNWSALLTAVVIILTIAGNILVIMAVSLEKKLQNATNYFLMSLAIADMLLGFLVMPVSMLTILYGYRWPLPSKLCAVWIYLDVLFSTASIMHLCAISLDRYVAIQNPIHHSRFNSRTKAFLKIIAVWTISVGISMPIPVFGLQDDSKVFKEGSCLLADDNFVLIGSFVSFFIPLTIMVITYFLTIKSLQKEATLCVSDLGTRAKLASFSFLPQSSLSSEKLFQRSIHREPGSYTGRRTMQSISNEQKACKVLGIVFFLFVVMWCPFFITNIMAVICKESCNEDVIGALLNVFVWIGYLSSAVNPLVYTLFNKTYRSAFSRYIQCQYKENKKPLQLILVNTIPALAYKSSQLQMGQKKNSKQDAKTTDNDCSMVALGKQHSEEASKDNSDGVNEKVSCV
In short: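 CHO cells stably expressing human HTR2A were plated for 18 h at 37 C, then loaded with calcium dye for 1 h. Compounds were preincubated 5 min at room temperature before DOI (4 nM solution) was added. Kinetic fluorescence was read for 3 min.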

[10] = biological target: 5-hydroxytryptamine receptor 2A (Homo sapiens) (UniProt P28223); assay: 5-hydroxytryptamine receptor 2A (HTR2A) small molecule agonists, cell-based qHTS assay (AID 1963587); note: nearly all actives have a fitted effect of over 30% in size
In short: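 HTR2A-CHO cells, plated 18 h at 37 C/5% CO2, dye-loaded 1 h at 37 C; compounds in DMSO added by pin tool (agonist mode). Intracellular calcium flux read as kinetic fluorescence on FDSS over 2 min at 1 s intervals.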

[11] = biological target: Muscarinic acetylcholine receptor M1 (Homo sapiens) (UniProt P11229); assay: Cholinergic receptor muscarinic 1 (CHRM1) small molecule antagonists, cell-based qHTS assay (AID 1963588); note: nearly all actives have a fitted effect of over 40% in size
Chain of Muscarinic acetylcholine receptor M1 (Homo sapiens) (P11229 whole entry, looked up): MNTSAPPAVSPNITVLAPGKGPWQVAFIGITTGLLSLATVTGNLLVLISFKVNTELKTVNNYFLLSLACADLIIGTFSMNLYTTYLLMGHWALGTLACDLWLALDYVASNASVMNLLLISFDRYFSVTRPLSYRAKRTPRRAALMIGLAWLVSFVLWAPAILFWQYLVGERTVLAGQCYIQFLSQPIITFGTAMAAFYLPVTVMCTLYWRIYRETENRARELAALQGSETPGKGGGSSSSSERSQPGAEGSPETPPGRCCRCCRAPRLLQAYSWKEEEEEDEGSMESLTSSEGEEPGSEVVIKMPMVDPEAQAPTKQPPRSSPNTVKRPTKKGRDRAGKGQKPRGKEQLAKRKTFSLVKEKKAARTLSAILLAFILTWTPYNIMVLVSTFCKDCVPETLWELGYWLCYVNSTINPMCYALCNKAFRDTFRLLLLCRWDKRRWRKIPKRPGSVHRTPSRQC
In short: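 Compounds were tested at 15 concentrations in three independent runs. Dye-loaded CHRM1-CHO cells were exposed 5 min at room temperature before stimulation by acetylcholine added at 50nM. Intracellular calcium was read kinetically on FDSS for 3 min.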

[12] = biological target: Muscarinic acetylcholine receptor M1 (Homo sapiens) (UniProt P11229); assay: Cholinergic receptor muscarinic 1 (CHRM1) small molecule agonists, cell-based qHTS assay (AID 1963589); note: nearly all actives have a fitted effect of over 35% in size
In short: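 Agonist-mode calcium-flux screen: compounds at 15 concentrations, three independent runs, were pin-transferred onto dye-loaded human CHRM1-CHO cells. Fluorescence was then recorded kinetically every second over minutes.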

[13] = cAMP Responsive Elements (CRE) small molecule agonists, cell-based qHTS assay (AID 1963590)
In short: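 Agonist mode: compound added to CRE-bla HEK 293T cells (2,000/well, 18 h after plating) for 3 h at 37 C/5% CO2. Reporter activity detected via FRET beta-lactamase substrate, 2 h room-temperature loading.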

[14] = biological target: Beta-2 adrenergic receptor (Homo sapiens) (UniProt P07550); assay: Adrenergic beta2 receptor (ADRB2) small molecule antagonists, cell-based qHTS assay (AID 1963592); note: nearly all actives have a fitted effect of over 50% in size; note: potency is the fitted concentration of half-maximal effect
Chain of Beta-2 adrenergic receptor (Homo sapiens) (P07550 whole entry, looked up): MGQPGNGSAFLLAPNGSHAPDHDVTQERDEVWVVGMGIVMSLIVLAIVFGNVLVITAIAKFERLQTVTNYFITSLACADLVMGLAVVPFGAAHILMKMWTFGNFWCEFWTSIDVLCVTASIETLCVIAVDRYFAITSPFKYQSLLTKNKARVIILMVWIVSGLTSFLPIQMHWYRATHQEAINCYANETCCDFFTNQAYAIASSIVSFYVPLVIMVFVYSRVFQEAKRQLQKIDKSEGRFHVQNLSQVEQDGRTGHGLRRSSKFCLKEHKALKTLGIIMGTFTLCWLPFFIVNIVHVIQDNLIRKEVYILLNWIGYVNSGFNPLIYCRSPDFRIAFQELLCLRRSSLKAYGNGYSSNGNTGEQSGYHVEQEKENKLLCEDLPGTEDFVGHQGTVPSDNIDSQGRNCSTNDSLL
In short: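 Assay format: CHO-ADRB2 cells, 18-20hr seeding at 37C/5% CO2, then compound plus 1nM isoproterenol agonist mix for 0.5hr RT. Homogeneous time-resolved fluorescence cAMP detection after 1hr, expressed as 665/615 nm ratio.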

[15] = biological target: Beta-2 adrenergic receptor (Homo sapiens) (UniProt P07550); assay: Adrenergic beta2 receptor (ADRB2) small molecule agonists, cell-based qHTS assay (AID 1963593);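 note: CHO cells stably overexpressing human ADRB2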
In short: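 CHO cells stably over-expressing ADRB2 were plated overnight at 37C, then dosed with compounds plus a stimulation mix containing 100uM IBMX and 25uM Ro-20-1724 for 0.5hr at room temperature. cAMP was measured by HTRF competition, 1hr.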

[16] = biological target: D(2) dopamine receptor (Homo sapiens) (UniProt P14416); assay: Dopamine D2 receptor (DRD2) small molecule agonists, cell-based qHTS assay (AID 1963594); note: nearly all actives have a fitted effect of over 35% in size
Chain of D(2) dopamine receptor (Homo sapiens) (P14416 whole entry, looked up): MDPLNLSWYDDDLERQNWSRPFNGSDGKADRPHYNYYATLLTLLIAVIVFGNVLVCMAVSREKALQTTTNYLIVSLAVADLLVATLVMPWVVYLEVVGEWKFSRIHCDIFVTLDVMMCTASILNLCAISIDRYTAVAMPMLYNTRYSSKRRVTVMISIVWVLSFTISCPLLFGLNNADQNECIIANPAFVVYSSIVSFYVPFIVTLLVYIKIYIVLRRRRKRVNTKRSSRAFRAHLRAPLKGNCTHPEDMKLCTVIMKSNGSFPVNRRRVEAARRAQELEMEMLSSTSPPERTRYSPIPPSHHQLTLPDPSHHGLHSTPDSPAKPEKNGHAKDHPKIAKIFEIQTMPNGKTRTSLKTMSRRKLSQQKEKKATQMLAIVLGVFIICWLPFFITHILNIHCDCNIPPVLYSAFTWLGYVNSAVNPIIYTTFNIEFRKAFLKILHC
In short: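 HEK293 cells stably expressing DRD2 were cultured 24 h at 37 C, then given Ro20-1724 (0.1 mM final) and compounds for 10 min at room temperature. NKH477 (200nM) was then added for 30 min. cAMP was read by HTRF.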

[17] = biological target: D(2) dopamine receptor (Homo sapiens) (UniProt P14416); assay: Dopamine D2 receptor (DRD2) small molecule antagonists, cell-based qHTS assay (AID 1963595; active = well fitted inhibition curve with a large enough effect in the signal ratio in the repeat runs, with a control signal flat; the % refers to the signal ratio)
In short: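 Stable D2 receptor HEK293 line, 24 h after seeding. Compound preincubated 10 min, then quinpirole (12 nM) with forskolin analogue NKH477 (200 nM), 30 min, room temperature. Detection by time-resolved FRET of cAMP.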

[18] = cAMP Responsive Elements (CRE) small molecule antagonists, cell-based qHTS assay (AID 1963591; active = well fitted inhibition curve with a large enough effect in the signal ratio in the repeat runs, not every such curve was filed as active; the % refers to the signal ratio)
In short: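 Antagonist mode: compounds are added alongside the adenylyl cyclase activator NKH477 (0.25 uM final) to CRE-bla HEK293T cells for 3 h. LiveBLAzer FRET substrate, 2 h at room temperature, reports bla expression.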

| Compound | Potency [1] | Potency [2] | Potency [3] | Potency [4] | Potency [5] | Potency [6] | Potency [7] | Potency [8] | Potency [9] | Potency [10] | Potency [11] | Potency [12] | Potency [13] | Potency [14] | Potency [15] | Potency [16] | Potency [17] | Potency [18] |
| --- | --- | --- | --- | --- | --- | --- | --- | --- | --- | --- | --- | --- | --- | --- | --- | --- | --- | --- |
| N#Cc1ccccc1O | inactive | inactive | inactive | inactive | inactive | inactive | inactive | inactive | inactive | inactive | inactive | inactive | inactive | inactive | inactive | inactive | inactive | – |
| Cc1cc(C(=C2C=CC(=Nc3ccc(S(=O)(=O)O)cc3S(=O)(=O)O)C=C2)c2ccc(Nc3ccc(S(=O)(=O)O)cc3)cc2)ccc1N | inactive | inactive | inactive | inactive | inactive | inactive | inactive | inactive | inactive | inactive | inactive | inactive | inactive | – | inactive | inactive | inactive | inactive |
| NCCCN(CCO)CCO | inactive | inactive | inactive | inactive | inactive | inactive | inactive | inactive | inactive | inactive | inactive | inactive | – | 0.217 µM (active) | – | inactive | inactive | inactive |
| CC(=O)c1ccccc1[N+](=O)[O-] | inactive | inactive | inactive | inactive | inactive | inactive | inactive | inactive | inactive | inactive | inactive | inactive | inactive | inactive | – | inactive | inactive | – |
| CC1=CC(=O)CCC1 | inactive | inactive | inactive | inactive | inactive | inactive | inactive | inactive | inactive | inactive | inactive | inactive | inactive | inactive | – | inactive | inactive | – |
| COC(C)(C)OC | inactive | inactive | inactive | inactive | inactive | inactive | inactive | inactive | inactive | inactive | inactive | inactive | inactive | inactive | – | inactive | inactive | – |
| CCCCCCCCCCCCCBr | inactive | inactive | inactive | inactive | inactive | inactive | inactive | inactive | inactive | inactive | inactive | inactive | – | inactive | inactive | inactive | inactive | – |
| CC(C)(C)OC(=O)c1ccc(O)cc1 | inactive | 61.1 µM (active) | inactive | inactive | inactive | inactive | inactive | inactive | inactive | inactive | inactive | inactive | inactive | inactive | – | inactive | inactive | – |
| O=C(O)CCSSCCC(=O)O | inactive | inactive | inactive | inactive | inactive | inactive | inactive | inactive | inactive | inactive | inactive | inactive | – | inactive | inactive | inactive | inactive | – |
| CCCCCC(C)O (centres undefined) | inactive | inactive | inactive | inactive | inactive | inactive | inactive | inactive | inactive | inactive | inactive | inactive | – | inactive | inactive | inactive | inactive | inactive |
| COc1cc(C)cc(O)c1 | inactive | inactive | inactive | inactive | inactive | inactive | inactive | inactive | inactive | inactive | inactive | inactive | inactive | inactive | inactive | inactive | inactive | – |
| CC(C)COC(=O)COc1ccc(Cl)cc1Cl | inactive | inactive | inactive | inactive | inactive | inactive | inactive | inactive | inactive | inactive | inactive | inactive | – | inactive | – | inactive | inactive | – |
| CCOC(=O)C(F)(F)F | inactive | inactive | inactive | inactive | inactive | inactive | inactive | inactive | inactive | inactive | inactive | inactive | – | inactive | inactive | inactive | inactive | inactive |
| NNC(=O)CCCCC(=O)NN | inactive | inactive | inactive | inactive | inactive | inactive | inactive | inactive | inactive | inactive | inactive | inactive | – | inactive | inactive | inactive | inactive | inactive |
